Assay results as given in PubChem BioAssay.
Results with a measured potency or affinity are listed apart. Inconclusive results are not listed. The source made the active and inactive calls. Unless noted, how the calls were made is not given here.

Key:
[1] = cytotoxicity in PAX8-dependent RMG-1 cells, dose response, cell-based, cherry-pick (AID 687029;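 active means signal drop whose fitted half-maximal concentration is at most twice the top valid dose, in every test run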;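 further: cells exposed to compound for 96 hours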)
[2] = cytotoxicity in IOSE-T80 ovarian epithelial cells, dose response, selectivity assay for PAX8 inhibitor project, cell-based, cherry-pick (AID 687032;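 active means fitted half-maximal concentration for viability loss no higher than twice the top valid dose, in every repeat run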;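 further: cells exposed to compound for 96 h before reading; 0% = neutral control wells and -100% = 2 µM mitoxantrone kill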)
[3] = inhibitors of CMV-promoter luciferase reporter, dose response, counter-screen for Pax8 inhibitor project, cell-based, HEK293, luminescence, dry powder (AID 743020;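 active means signal-lowering compounds whose fitted half-maximal concentration is at or below twice the top tested dose in every run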;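 further: HEK293 cells stably expressing the CMV luciferase reporter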)
[4] = non-specific cell cytotoxicity, dose response, cytotoxicity control for PAX8 inhibitor project, plate reader, dry powder samples (AID 743021)
[5] = IGROV1 ovarian cancer cell cytotoxicity, dose response, PAX8 inhibitor project, plate reader, dry powder samples (AID 743043);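 further: more negative means fewer viable cells or more cytotoxicity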
[6] = NIH:OVCAR-3 ovarian cancer cell cytotoxicity, dose response, PAX8 inhibitor project, plate reader, dry powder samples (AID 743044); conditions: max activity: at 35 µM, hits give low values unless noted
[7] = IOSE-T80 ovarian epithelial cell cytotoxicity, dose response, cytotoxicity control for PAX8 inhibitor project, plate reader, dry powder samples (AID 743045);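 further: 0% = neutral control median and -100% = positive control median; more negative values mean more cell killing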
[8] = A2780 ovarian cancer cell cytotoxicity, dose response, cytotoxicity control, plate reader, dry powder samples (AID 743046);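 further: 0% = neutral control wells and -100% = cytotoxic reference compound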
[9] = cytotoxicity in OVCAR8 ovarian cancer cells, dose response, PAX8 project, cell-based, plate reader, dry powder samples (AID 743197)

Measured: max activity

C[C@@H]1CCCCO[C@H](CN(C)CC2CCCCC2)[C@H](C)CN([C@H](C)CO)C(=O)c2cc(NS(=O)(=O)c3ccc(Cl)cc3)ccc2O1
inactive: [1] | [2] | [3] | [4] | [5] | [6] 10.1% | [7] | [8] | [9]

C[C@H](CO)N1C[C@H](C)[C@@H](CN(C)Cc2ccc(C(F)(F)F)cc2)Oc2ccc(NS(=O)(=O)c3ccc(F)cc3)cc2CC1=O
inactive: [1] | [2] | [3] | [4] | [5] | [6] 24.7% [at 16 µM, hits give low values] | [7] | [8] | [9]

C[C@H](O)C#Cc1ccc2c(c1)O[C@@H](CN(C)Cc1ccc(-c3ccccc3)cc1)[C@@H](C)CN([C@@H](C)CO)S2(=O)=O
inactive: [1] | [2] | [3] | [4] | [5] | [6] -22.5% | [7] | [8]

C[C@@H]1CCCCO[C@@H](CN(C)Cc2ccc(Cl)c(Cl)c2)[C@H](C)CN([C@@H](C)CO)C(=O)c2cc(NS(=O)(=O)c3ccc(Cl)cc3)ccc2O1
inactive: [1] | [2] | [3] | [4] | [5] | [6] 10.4% [at 0.5 µM, hits give low values] | [7] | [8]

C[C@@H]1CCCCO[C@@H](CN(C)Cc2ccc(Cl)c(Cl)c2)[C@H](C)CN([C@@H](C)CO)C(=O)c2cc(NS(=O)(=O)c3ccccc3)ccc2O1
inactive: [1] | [2] | [3] | [4] | [5] | [6] -34.1% [at 0.26 µM, hits give low values] | [7] | [8]

C[C@H](CO)N1C[C@H](C)[C@H](CN(C)Cc2ccc(C(F)(F)F)cc2)Oc2ccc(NS(=O)(=O)c3ccc(F)cc3)cc2CC1=O
inactive: [1] | [2] | [3] | [4] | [5] | [6] 12.3% [at 16 µM, hits give low values] | [7] | [8]

O=C(Nc1cccc(F)c1)N1CCCCN2[C@@H](CO)[C@@H](c3ccc(-c4ccncc4)cc3)[C@@H]2C1
inactive: [1] | [2] | [3] | [4] | [5] | [6] 12.6% [at 1 µM, hits give low values] | [7] | [8]

C[C@@H]1CN([C@@H](C)CO)C(=O)c2cc(NS(=O)(=O)c3ccc(F)cc3)ccc2O[C@@H](C)CCCCO[C@H]1CN(C)Cc1ccc(C(F)(F)F)cc1
inactive: [1] | [2] | [3] | [4] | [5] | [6] -20.3% [at 0.26 µM, hits give low values] | [7] | [8] | [9]

C[C@@H]1CN([C@@H](C)CO)C(=O)Cc2cc(NC(=O)Nc3ccc(C(F)(F)F)cc3)ccc2O[C@H]1CN(C)C(=O)Nc1ccc(C(F)(F)F)cc1
inactive: [1] | [2] | [3] | [4] | [5] | [6] -32.2% | [7] | [8]

CC(C)CC#Cc1ccc2c(c1)O[C@H](CN(C)S(=O)(=O)c1ccc(F)cc1)[C@H](C)CN([C@@H](C)CO)S2(=O)=O
inactive: [1] | [2] | [3] | [4] | [5] | [6] -39.6% | [7] | [8] | [9]

C[C@@H]1CCCCO[C@H](CN(C)C(=O)C2CCCCC2)[C@@H](C)CN([C@@H](C)CO)C(=O)c2cc(NC(=O)Nc3ccccc3)ccc2O1
inactive: [1] | [2] | [3] | [4] | [5] | [6] 37.9% [at 1 µM, hits give low values] | [7] | [8] | [9]

COc1ccc(CN(C)C[C@@H]2OCCCC[C@@H](C)Oc3ccc(NC(=O)Nc4ccc(C(F)(F)F)cc4)cc3C(=O)N([C@@H](C)CO)C[C@H]2C)cc1
inactive: [1] | [2] | [3] | [4] | [5] | [6] -5.22% [at 16 µM, hits give low values] | [7] | [8]

C[C@H]1CCCCO[C@@H](CN(C)S(=O)(=O)c2cccs2)[C@@H](C)CN([C@@H](C)CO)C(=O)c2cc(NC(=O)NC3CCCCC3)ccc2O1
inactive: [1] | [2] | [3] | [4] | [5] | [6] -5.85% [at 8 µM, hits give low values] | [7] | [8] | [9]

Cc1ccc(S(=O)(=O)Nc2ccc3c(c2)C(=O)N([C@@H](C)CO)C[C@@H](C)[C@H](CN(C)Cc2ccc(Cl)c(Cl)c2)OCCCC[C@@H](C)O3)cc1
inactive: [1] | [2] | [3] | [4] | [5] | [6] -18.1% [at 4.2 µM, hits give low values] | [7] | [8] | [9]

C[C@@H]1CCCCO[C@@H](CN(C)Cc2ccc(C(F)(F)F)cc2)[C@H](C)CN([C@@H](C)CO)C(=O)c2cc(NS(=O)(=O)c3ccccc3)ccc2O1
inactive: [1] | [2] | [3] | [4] | [5] | [6] 11.3% [at 2.1 µM, hits give low values] | [7] | [8] | [9]

C[C@H](O)C#Cc1ccc2c(c1)O[C@H](CN(C)Cc1ccc(-c3ccccc3)cc1)[C@H](C)CN([C@@H](C)CO)S2(=O)=O
inactive: [1] | [2] | [3] | [4] | [5] | [6] 54.2% [at 0.5 µM, hits give low values] | [7] | [8]

CCCN1[C@H](C(=O)N2CCOCC2)[C@@H](CO)[C@@H]2Cn3c(ccc(/C=C/c4ccccc4)c3=O)[C@@H]21
inactive: [1] | [2] | [3] | [4] | [5] | [6] -10.3% [at 0.5 µM, hits give low values] | [7] | [8]

C[C@@H]1CN([C@@H](C)CO)C(=O)c2c(c3ccccc3n2C)-c2ccccc2CO[C@H]1CN(C)S(=O)(=O)c1ccccc1F
inactive: [1] | [2] | [3] | [4] | [5] | [6] -17.2% [at 18 µM, hits give low values] | [7] | [8]

C[C@@H]1CN([C@@H](C)CO)C(=O)c2ccccc2-c2ccccc2CO[C@H]1CN(C)Cc1ccccc1C(F)(F)F
inactive: [1] | [2] | [3] | [4] | [5] | [6] 28.3% [at 16 µM, hits give low values] | [7] | [8] | [9]

C[C@@H]1CN([C@@H](C)CO)C(=O)Cc2cc(NS(=O)(=O)c3ccc(F)cc3)ccc2O[C@H]1CN(C)Cc1ccc(Oc2ccccc2)cc1
inactive: [1] | [2] | [3] | [4] | [5] | [6] -22.3% [at 4.2 µM, hits give low values] | [7] | [8] | [9]

Cc1ccc(S(=O)(=O)Nc2ccc3c(c2)C(=O)N([C@@H](C)CO)C[C@@H](C)[C@@H](CN(C)Cc2ccc(C(F)(F)F)cc2)OCCCC[C@H](C)O3)cc1
inactive: [1] | [2] | [3] | [4] | [5] | [6] -14.9% [at 2.1 µM, hits give low values] | [7] | [8] | [9]

C[C@H](CO)N1C[C@H](C)[C@H](CN(C)C(=O)NC2CCCCC2)Oc2cc(C#Cc3ccc(F)cc3)ccc2S1(=O)=O
inactive: [1] | [2] | [3] | [4] | [5] | [6] -20.7% | [7] | [8] | [9]

Cc1ccc(S(=O)(=O)N(C)C[C@H]2Oc3c(NC(=O)Nc4ccc(F)cc4)cccc3C(=O)N([C@@H](C)CO)C[C@H]2C)cc1
inactive: [1] | [2] | [3] | [4] | [5] | [6] -10.2% | [7] | [8] | [9]

C[C@@H]1CCCCO[C@H](CN(C)C(=O)Nc2ccc(C(F)(F)F)cc2)[C@H](C)CN([C@@H](C)CO)C(=O)c2cc(NS(=O)(=O)c3ccc(Cl)cc3)ccc2O1
inactive: [1] | [2] | [3] | [4] | [5] | [6] -7.31% | [7] | [8] | [9]

O=C(C[C@H]1CC[C@@H]2[C@H](COC[C@@H](O)CN2Cc2ccc(F)cc2)O1)NCc1ccccc1Cl
inactive: [1] | [2] | [3] | [4] | [5] | [6] 64.7% | [7] | [8] | [9]

C[C@@H]1CCCCO[C@@H](CN(C)C(=O)C2CCCCC2)[C@H](C)CN([C@@H](C)CO)C(=O)c2cc(NS(=O)(=O)c3ccc(Cl)cc3)ccc2O1
inactive: [1] | [2] | [3] | [4] | [5] | [6] -23.1% | [7] | [8] | [9]

C[C@H](CO)N1C[C@H](C)[C@@H](CN(C)Cc2ccc(Cl)c(Cl)c2)OCCCC[C@H](C)Oc2ccc(NC(=O)Nc3ccc(C(F)(F)F)cc3)cc2C1=O
inactive: [1] | [2] | [3] | [4] | [5] | [6] 35.5% [at 2.1 µM, hits give low values] | [7] | [8] | [9]

C[C@H](CO)N1C[C@H](C)[C@@H](CN(C)Cc2ccc(Cl)c(Cl)c2)OCCCC[C@H](C)Oc2ccc(NC(=O)Nc3ccccc3)cc2C1=O
inactive: [1] | [2] | [3] | [4] | [5] | [6] -26.8% [at 0.26 µM, hits give low values] | [7] | [8] | [9]
